About 8,600 (12%) of roughly 69,000 compounds showed an effect of 50% or more. This excerpt belongs to a sample that is enriched for strong results.

This assay deals with Plasmodium berghei. The assay is described as follows: Screen against P. berghei liver stage (PbLuc), transformed with Luciferase, at 10uM. Particulars: tested at 10 uM. It counts as functional, HepG2.
On to `CCCc1nc(C(C)(C)NC(=O)c2ccnn2C)no1`, for which the INHIBITION is reported as 38.3%.
As for `CC(=O)NCC(=O)Nc1cc(C)n(-c2ccc(Cl)cc2Cl)n1`, the figure is 50%.
For the molecule `O=C(c1ccnnc1)N1C[C@H](Oc2ccccn2)[C@H]2OCCC[C@H]21`, the INHIBITION was found to be -15.9%.
As to `CS(=O)(=O)c1cn[nH]c1C1CCCCN1C(=O)c1ccsc1` (stereo not drawn), the INHIBITION was -69.5%.
Turning to `CCOc1cc(C)nc(N2CCN(C(=O)c3cscn3)CC2)n1`, the INHIBITION amounted to 15.3%.
Turning to `CCc1noc(C(C)N2CCc3c(ncn3C3CC3)C2)n1` (stereo not drawn), the INHIBITION is -1.04%.
Consider `CCC1COC2(CCN(C(=O)c3ccco3)CC2)C1` (stereo not drawn), for which the INHIBITION is 22.9%.
On to `CC(C)CN1CCCC2(CCN(c3ccccn3)C2)C1` (stereo not drawn), for which the INHIBITION is reported as 21.7%.
For `c1cnn(CC2CCCCN2Cc2noc(C3CC3)n2)c1` (stereo not drawn), the INHIBITION amounted to -42.65%.
On to `CNC(=O)C1(CCCc2ccccn2)CN(Cc2coc(C)n2)C1`, for which the INHIBITION was 14.6%.
Take `CCN(Cc1cccs1)S(=O)(=O)N(C)C(C)C`: the INHIBITION is reported as 44.3%.
For `Cc1ccnc(C2CCCN2C(=O)CN(C)C)n1` (stereo not drawn), the INHIBITION worked out at -16.5%.
In the case of `CC(C)C1CN(c2ncccn2)CCC(=O)N1CC1CC1` (stereo not drawn), the INHIBITION is given as 9.63%.
As for `O=C(N1CCCC1)N1CCC2(CC1)COCCN(Cc1cccnc1)C2`, the figure is 41.6%; as for `COc1ccc(OCc2cc(C(=O)N3CCC(O)CC3)n[nH]2)c(Cl)c1`, -3.75%; as for `CCn1nc(C)c(S(=O)(=O)Nc2cccc(C(=O)O)c2C)c1C`, 62.4%.
The same measure for `CS(=O)(=O)N(Cc1ccon1)c1cccc(Br)c1`: -11.9%.
The same measure for `Cc1cccc(N2CCCC3(C2)CN(S(=O)(=O)C2CC2)CCO3)c1` (stereo not drawn): 20.1%.
As for `COc1ccccc1CC(=O)N1CCCC(n2nc(C)cc2C)C1` (stereo not drawn), the INHIBITION was found to be 27.1%.
`O=C(NCc1ccc(F)cc1)NCC1(N2CCOCC2)CCSC1` (stereo not drawn): the INHIBITION was found to be 40.5%.
`NC(=O)[C@H]1CCCN1C(=O)c1csc(-c2ccc(C(F)(F)F)cc2)n1`: the INHIBITION was -2.25%.
On to `Cc1noc(C(C)C)c1C(=O)NS(=O)(=O)c1ccc2c(c1)OCCCO2`, for which the INHIBITION was 7.9%.
`CCCn1nc2c(cc1=O)CN(CCCN1CCCC1=O)CC2`: the INHIBITION stood at 6.56%.
In the case of `CCc1cccc(N2CCC(NC(=O)CCNC(N)=O)CC2)c1`, the INHIBITION was 5.03%.
`CN(Cc1cscn1)C(=O)C(c1ccccc1)N1CCSCC1` (stereo not drawn): the INHIBITION was found to be 60.3%.
For the molecule `COc1ccc(CN2CCC3(CC2)C(C(=O)O)CC(=O)N3C)cc1Cl` (stereo not drawn), the INHIBITION is given as 39.9%.
In the case of `CCOC[C@H]1CC[C@H]2[C@H](CCN2C(=O)c2ccncc2F)O1`, the INHIBITION is 41.4%.
As for `Cc1cc(C)n(CCCC(=O)N2CCc3ncc(Cl)cc3C2)n1`, the INHIBITION turned out to be -50.2%.
Regarding `Cn1cc(N2CCCC(SCc3nc(C4CC4)no3)C2=O)cn1` (stereo not drawn), the INHIBITION was found to be 51.2%.
As for `CCOc1ccc(NC(=O)C2OC(c3cccs3)=NN2C(C)=O)cc1` (stereo not drawn), the figure is 11.5%; as for `CCC(c1ccc(F)cc1F)S(=O)(=O)CCO` (stereo not drawn), 23.8%.
Turning to `CC(=O)N1N=C(COc2ccc(Cl)cc2)OC1c1ccccc1` (stereo not drawn), the INHIBITION stood at 68.9%.
On to `CCCC1COCCN1Cc1ccc(S(=O)(=O)NC)cc1` (stereo not drawn), for which the INHIBITION is -6.39%.
The same measure for `CC(C)Oc1ccc(CNC(=O)NCc2ccncc2)cc1F`: 29.5%; for `c1ccc(CC2CCN(Cc3ccnc(-c4cccnc4)n3)CC2)cc1`: 50%.
As to `CC(=O)N1CCN(Cc2ccccn2)CC2(CC(=O)N(C)C2)C1` (stereo not drawn), the INHIBITION is reported as 14.1%.
In the case of `CN(CCOc1cccc(F)c1)Cc1nc2c(cnn2C)c(=O)[nH]1`, the INHIBITION was determined as 55.2%.
For `Cn1cccc1C(=O)N1CC[C@@H]2[C@@H]1CC(=O)N2CC1CCOCC1`, the INHIBITION was determined as 51.2%.
As for `COCCN1CCC(c2cncc(-c3ccccc3C)n2)CC1`, the figure is 46%; as for `O=C(C1CCCCC1)N1CCN(Cc2nc(-c3ccco3)no2)CC1`, 23.7%.
On to `NC(=O)CSc1nnc2n1N=CN(c1ccccc1F)C2`, for which the INHIBITION is listed as -14.9%.
Consider `CCN(CC)C(=O)CN(C)CCn1nc2ccccn2c1=O`, for which the INHIBITION is given as -79.8%.
For `CC(C)CC(C)N(C)C(=O)CCn1cccn1` (stereo not drawn), the INHIBITION came out at 64%.
`CC(C)OCCCN(Cc1ccncc1)Cc1cccc(F)c1`: the INHIBITION was found to be 43.6%.
For the molecule `CCN(CC1CN(Cc2ccn(C(C)C)n2)CCO1)c1cccnn1` (stereo not drawn), the INHIBITION is 54.3%.
With `CCN(CCNC(=O)c1ccccc1Br)C1CC1`, the INHIBITION was found to be -2.42%.
In the case of `Cc1c(CN2CCCC(C(=O)CCc3ccccc3)C2)cc(C#N)n1C` (stereo not drawn), the INHIBITION is 19.4%.
Consider `Fc1ccc2[nH]c(C3CCCN3Cc3c[nH]cn3)nc2c1` (stereo not drawn), for which the INHIBITION came out at 42.6%.
In the case of `CCOc1cccc(C(=O)Nc2ccncc2)c1`, the INHIBITION was found to be 50.3%.
Regarding `CCC(N)c1ccccc1OCC(=O)N1CCCC1` (stereo not drawn), the INHIBITION came out at -42.3%.
In the case of `Cc1nc(CN2CCN(C)C(=O)C23CCN(CC2CCCC2)CC3)cs1`, the INHIBITION is reported as 49.4%.
The same measure for `CCOCCC(=O)N1CCN(CC(C)O)CC1` (stereo not drawn): 29.4%.
`CCNC(=O)[C@@H]1C[C@H](NC(=O)c2ccc(C)s2)CN1Cc1ccc(C)o1`: the INHIBITION worked out at 68.9%.
As to `O=C(Nc1cc(-c2ccccc2)on1)N1CC[C@H](O)C1`, the INHIBITION came out at -51.7%.
As for `Cn1cnnc1CCC(=O)N1CCCC(OCc2cccnc2)C1` (stereo not drawn), the figure is 51%; as for `CC(C)NC(=O)N1Cc2nccn2CC(CN2CCCC2)C1` (stereo not drawn), 73%; as for `COc1ccnc(N2CCN(C(=O)Cc3ccsc3)CC2)n1`, -47.6%.
As for `O=C1[C@H]2CN(Cc3ccc(F)cc3)C[C@H]2CN1c1ccsc1`, the figure is 22.9%.
As to `Cc1ccc(CN2CCCC3(CCCN3S(C)(=O)=O)C2)s1` (stereo not drawn), the INHIBITION was found to be 63.8%.
The same measure for `CC(=O)N1CCc2nc(-c3ccccc3)nc(NC(C)C)c2CC1`: 59.3%; for `Cc1nc(-c2ccc(CNS(=O)(=O)N(C)C)cc2)ccc1C(N)=O`: -4.87%.
With `CCN1CC2(CCC1=O)CCN(C(=O)c1ccc(Cl)cc1O)CC2`, the INHIBITION worked out at 36.8%.
The same measure for `Cc1cccc(CCC(=O)N2CCOCC2c2c(C)n[nH]c2C)c1` (stereo not drawn): -2.53%; for `O=C(Cn1c(=O)n(Cc2ccco2)c2ncccc21)NC1CCCC1`: 48.6%; for `CS(=O)(=O)c1ccc(CN2C[C@@H]3CC[C@H]2CN(c2ncccn2)C3)cc1`: 74.1%.
As to `COCCN1CCN(C)C2(CCN(C(=O)c3ccnnc3)CC2)C1=O`, the INHIBITION is recorded as 39.4%.
For the molecule `CCS(=O)(=O)N1CCOC2(CCCN(c3ccccn3)C2)C1` (stereo not drawn), the INHIBITION was determined as 50.7%.
As to `Cc1ccc(-n2cc(S(=O)(=O)Nc3cccc(C(=O)O)c3C)cn2)cc1`, the INHIBITION is recorded as 68%.
As for `Cn1ncc2c(NCCn3cccc3)nc(C3CCCC3)nc21`, the figure is 29.4%; as for `COc1cc(NC(=O)CCn2nc(-c3cccs3)oc2=O)cc(OC)c1`, -7.81%; as for `COCCCN1CC2(CCN(Cc3cc(C(C)C)no3)CC2)CC1=O`, 41.2%.
In the case of `COCc1ncc(CN(CCN(C)C)Cc2ccc(C)s2)cn1`, the INHIBITION was 38.7%.
Regarding `CNC(=O)c1cc2c(nc1NCC1CC1)CCN(c1ncccn1)CC2`, the INHIBITION was determined as -17.1%.
On to `CC(C)(C)c1cc(=O)n2c(n1)SCC(C(=O)NCc1cccs1)C2` (stereo not drawn), for which the INHIBITION is 28%.
On to `Cn1nc(N2CCCC(C(=O)Nc3nc4ccccc4s3)C2)ccc1=O` (stereo not drawn), for which the INHIBITION was found to be 82.2%.
With `Cc1cc(SC(C)(C)C)ccc1NC(=O)CNC(N)=O`, the INHIBITION was 22.2%.
As to `Cc1c(CC(=O)N2CCSCC2)nnn1-c1cccc(Cl)c1`, the INHIBITION is reported as 3.46%.
As for `CCCS(=O)(=O)NCC1OCCc2cn(CC3CCOCC3)nc21` (stereo not drawn), the figure is 55.5%; as for `CCc1cccc(N2CCC(NC(=O)c3ccc(=O)[nH]n3)CC2)c1`, 21.9%.
As for `O=C(NCC(F)(F)F)c1ccc(-n2cncn2)nn1`, the INHIBITION is -17.8%.
For the molecule `O=C(NCCOc1ccc(Cl)cn1)Nc1cccnc1`, the INHIBITION is reported as -24.7%.
With `CCN1CC2(CC1=O)CN(Cc1ccco1)CCN(C(=O)C(C)C)C2` (stereo not drawn), the INHIBITION is on record as 57.4%.
As for `CN1CCN(C(=O)[C@@H]2CC[C@@H]3[C@@H](CCN3c3ncccn3)O2)CC1`, the INHIBITION is 34.6%.
The same measure for `Cc1cc(F)ccc1N1CCCC(NC2CCOCC2)C1=O` (stereo not drawn): 21.3%.
On to `CS(=O)(=O)N1C[C@@H](C(=O)Nc2cnccn2)C[C@H]2OCC[C@H]21`, for which the INHIBITION stood at 39.3%.
On to `Cc1ccccc1CNC(=O)N1C[C@@H]2C[C@H](C(=O)N(C)C)[C@H](C1)O2`, for which the INHIBITION was 5.63%.
Regarding `CC(=O)Nc1nc(C(=O)NCc2ccc(N3CCCC3)nc2)cs1`, the INHIBITION turned out to be 13.3%.
Take `COc1cc(C(=O)NCc2cc(N3CCOCC3)ncn2)ccn1`: the INHIBITION worked out at 63.7%.
Regarding `CC(C)c1nnc2n1CCN(C(=O)c1ccc3c(c1)CCC3)C2`, the INHIBITION amounted to -12.2%.
For `N[C@@H]1CCCN(C(=O)Cc2c[nH]c3ccccc23)[C@H]1c1ccccc1F`, the INHIBITION is 32.5%.
Turning to `Cc1cc(C)nc(N2Cc3cnn(Cc4ccc(F)cc4)c3C2)n1`, the INHIBITION amounted to 22.4%.
As for `O=C(NCCCC(=O)N1Cc2ccccc2C1)NCc1ccsc1`, the INHIBITION amounted to 23.5%.
As to `CN(C)C(=O)CN1CCC(c2cncc(-c3cccc(Cl)c3)n2)CC1`, the INHIBITION came to 0.301%.
On to `NC(=O)C(NCc1cccs1)c1ccccc1` (stereo not drawn), for which the INHIBITION is 60.1%.
In the case of `c1cncc(COc2ccccc2CNC2CCc3ncnn3C2)c1` (stereo not drawn), the INHIBITION amounted to -4.823%.
Regarding `Cc1cnn(CC2CN(CC(=O)N(C)Cc3ccccc3)CCO2)c1` (stereo not drawn), the INHIBITION came to 13.3%.
As to `CCn1cnnc1CNC(=O)N1CCC(CN2CCOCC2)CC1`, the INHIBITION worked out at -11.4%.
For the molecule `Cc1cc(C)c(S(=O)(=O)Nc2c(C)nc(N(C)C)nc2C)cc1C`, the INHIBITION is 4.12%.
For the molecule `Cc1cc(C)n(CC(=O)N2CCCC(c3cc4cccnc4[nH]3)C2)n1` (stereo not drawn), the INHIBITION was 30.4%.
With `CN(C)CC1(O)CCCN(Cc2cnc(-c3ccco3)nc2)CC1` (stereo not drawn), the INHIBITION is on record as 6.28%.
`Cc1cc(CC(=O)N2CCc3cc(Br)sc3C2)n[nH]1`: the INHIBITION was found to be -37.6%.
For the molecule `Cc1nccc(CN2CC[C@H](Oc3cccc(F)c3)[C@@](C)(O)C2)n1`, the INHIBITION amounted to 38.7%.
As for `CCCOc1cc(CNC(=O)Nc2cccc(C(C)=O)c2)ccn1`, the INHIBITION is 16.6%.
